Assay outcomes: PubChem BioAssay, National Center for Advancing Translational Sciences (NCATS)
Sampled rows, rich in hits. Any-hit rate of the full collection: about 2.4%.
D2 PAM-1: Beta-Arrestin HTS for Positive Allosteric Modulators of the Human D2 Dopamine Receptor: Potentiators | AID 624464, 2012 | DiscoveRx D2 beta-arrestin cells, luminescence, 90 min; 100% = 57 uM dopamine signal | D(2) dopamine receptor (Homo sapiens), P14416 | hit rate 0.23% among 360,000 | potentiation, % (test concentration not listed); in the data active = potentiation above about 50%; inconclusive = mostly about 30% to 49%
Target sequence (P14416 whole entry, looked up): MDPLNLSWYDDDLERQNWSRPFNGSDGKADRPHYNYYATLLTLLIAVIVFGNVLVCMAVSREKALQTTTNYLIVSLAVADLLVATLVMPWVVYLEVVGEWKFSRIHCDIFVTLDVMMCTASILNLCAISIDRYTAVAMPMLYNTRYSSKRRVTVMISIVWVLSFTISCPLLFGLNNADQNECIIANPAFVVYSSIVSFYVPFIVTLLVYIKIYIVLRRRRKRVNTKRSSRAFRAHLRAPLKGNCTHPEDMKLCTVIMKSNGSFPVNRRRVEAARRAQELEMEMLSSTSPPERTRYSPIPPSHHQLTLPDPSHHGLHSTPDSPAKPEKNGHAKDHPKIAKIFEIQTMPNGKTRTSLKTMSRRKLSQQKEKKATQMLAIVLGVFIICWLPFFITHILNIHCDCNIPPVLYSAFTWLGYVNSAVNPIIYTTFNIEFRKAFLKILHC
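PathHunter beta-arrestin assay in DiscoveRx D2 cells. Compounds were added with an EC20 of dopamine (50 nM final) for 90 min at 37 deg C. Luminescence was read 1 h after detection reagent, with 57 uM dopamine as the EC100 control.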
D2 antagonist: HTS Assay for Allosteric Antagonists of the Human D2 Dopamine Receptor: Primary Screen for Antagonists. inhibition, % at 10 µM. HEK293 TREx D2 cells, calcium flux, dopamine EC80. AID 485344, 2010. hit rate 2% among 340,000; in the data active = inhibition above about 30%; inactive = below that, where a call was filed
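Antagonism is scored as inhibition of an EC80 dopamine-evoked calcium signal in a force-coupled, tetracycline-inducible HEK293 T-REx D2 line, with compound present 180 s before agonist.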
D2 PAM-2: HTS Assay for Positive Allosteric Modulators of the Human D2 Dopamine Receptor: Primary Screen for Potentiators; AID 485347, 2010; HEK293 T-REx D2, calcium flux, EC20 dopamine potentiation; D(2) dopamine receptor (Homo sapiens), P14416; hit rate 0.34% among 340,000; potentiation, % at 10 µM;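 active = potentiation over 3 SD above the plate norm, cut at about 30% in these data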
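Primary screen. Calcium kinetics in induced HEK293 T-REx D2 cells: compound pre-addition 180 s, EC20 dopamine, 180 s more.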
D2 ag-1: HTS Assay for Allosteric Agonists of the Human D2 Dopamine Receptor: Primary Screen for Agonists | AID 485358, 2010 | HEK293 T-REx D2 cells, calcium flux agonist mode | hit rate 0.53% among 340,000 | activation, % at 2 µM | D(2) dopamine receptor (Homo sapiens), P14416;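 active = activation over 3 SD above normal in the single-dose calcium agonist read, cut at about 30% in these data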
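Tetracycline-induced HEK293 T-REx cells with force-coupled D2 receptor, plated overnight at 30 C, loaded with no-wash calcium dye. After a 10 s baseline, compound was pin-added and calcium flux read kinetically for 180 s; calcium rises flagged agonists.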
D2 ag-2: Beta-Arrestin HTS for Positive Allosteric Modulators of the Human D2 Dopamine Receptor: Agonists. D(2) dopamine receptor (Homo sapiens), P14416. DiscoveRx PathHunter D2 beta-arrestin, luminescence, 90 min; 100% = 57 uM dopamine signal. activation, % (test concentration not listed). hit rate 0.084% among 360,000; in the data active = activation above about 40%; inconclusive = between about 15% and that limit
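Agonist mode: compounds alone added to overnight-plated D2 PathHunter cells for 90 min at 37 C, with 57 uM final dopamine (EC100) defining full response. Beta-arrestin recruitment detected by chemiluminescent reagent, read after 1 h at ambient temperature.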
Each line names hits and unclear results; the compound was inactive in the other large screens.

O=c1cc(C(F)(F)F)oc2c1ccc1ccccc12	D2 antagonist 33.7
CCCN(c1ccccc1CC)S(=O)(=O)c1ccc2c(c1)CC(C)N2C(=O)C1CC1 (configuration not stated)	none (no result: D2 PAM-1, D2 antagonist, D2 ag-2)
CCc1ccc(-c2cc(C)no2)cc1S(=O)(=O)NCCc1ccccc1	D2 antagonist 30.4
CC(C)c1ccc(NC(=S)N2CCN(Cc3ccccc3)CC2)cc1	none
COc1ccc(NC(=O)COC(=O)Cc2coc3cc(OC)ccc23)c(OC)c1	none (no result: D2 antagonist, D2 PAM-2, D2 ag-1)
Brc1ccc(C=Nc2ccc(Nc3ccccc3)cc2)s1	D2 PAM-1 87.4, D2 ag-2 inconclusive
Cc1cc(NC(=O)COC(=O)C2CC(=O)N(c3ccccc3)C2)no1 (configuration not stated)	none
Cc1ccc(S(=O)(=O)Nc2cc(C)c(O)c(S(=O)(=O)c3ccc(C)cc3)c2)cc1	D2 PAM-1 87.6
Fc1ccc(N/N=C2/CC(c3ccccc3)Oc3ccccc32)c(F)c1 (configuration not stated)	D2 PAM-1 82
CCOC(=O)C(C#N)=CN1CCNc2ccccc21	none (no result: D2 antagonist, D2 PAM-2, D2 ag-1)
COc1ccc(NS(=O)(=O)c2ccc(C)c(C(=O)NCC(c3ccco3)N(C)C)c2)cc1 (configuration not stated)	none
O=C(Nc1ccccc1C(=O)N1CCCC1)c1ncoc1-c1cccc(Cl)c1	none
CCOc1ccc(-c2c(C(=O)N/N=C/c3ccc(Cl)cc3)nnn2-c2nonc2N)cc1	D2 PAM-2 84.1
Cc1ccn2c(=O)nc(SCC(=O)Nc3cc(C)on3)nc2c1	D2 antagonist 41.6
O=c1c2oc3ccccc3c2n(Cc2ccccc2F)c(=O)n1Cc1ccccc1	none (no result: D2 PAM-1, D2 antagonist, D2 ag-2)
CCc1nc2c(OCc3cccc(Cl)c3)cccn2c1N(C)C(=O)c1ccc(OC)cc1	none (no result: D2 antagonist, D2 PAM-2, D2 ag-1)
Cc1ccc(CNCC2CCCO2)o1 (configuration not stated)	none
Cn1c(N)c(C(=O)CSc2nnc(-c3ccccc3F)n2N)c(=O)n(C)c1=O	D2 antagonist 33.7
Cc1ccc2oc(-c3cc(NC(=O)c4ncn[nH]4)ccc3O)nc2c1	D2 PAM-2 31
NC(=O)C[n+]1cccc(CNC(=O)c2ccc(OC(F)F)cc2)c1	D2 antagonist 31.7
COc1ccc(CN2CCC(C(=O)N(C)CCc3ccc(OC)c(OC)c3)CC2)c(OC)c1	D2 PAM-2 30.9
COc1ccc(N2C(=O)CCC2=O)cc1	D2 antagonist 34.1
C/C(=N\NC(=O)c1ccncc1)c1cccc(NC(=O)c2ccc(C(C)(C)C)cc2)c1	none
O=C(NN1C(=O)c2cc(Br)ccc2NC1c1ccccc1Cl)c1ccncc1 (configuration not stated)	none (no result: D2 antagonist, D2 PAM-2, D2 ag-1)
CCOC(=O)c1cccc(NC(=O)c2cc3c(=O)n(Cc4ccccc4)ccc3nc2C)c1	none (no result: D2 PAM-1, D2 antagonist, D2 ag-2)
O=C(c1ccc(-c2ccccc2)cc1)C1CCCN(Cc2ccncc2)C1 (configuration not stated)	D2 antagonist 75
Cc1cc(C)n(-c2ccc(C(=O)OCC(=O)N3CCN(c4ccccc4)CC3)cc2)n1	none (no result: D2 antagonist, D2 PAM-2, D2 ag-1)
Cc1ccc(NC(=S)N2CCN(Cc3ccccc3)CC2)cc1	none (no result: D2 PAM-2)
N#CC1=C(N)Nc2ncnn2C1c1ccccc1 (configuration not stated)	none (no result: D2 PAM-1, D2 ag-2)
COc1ccccc1-c1oc2ccccc2c1C#CC(C)(C)O	D2 antagonist 52
C/C=C/c1ccc(OCCCCN2CC(C)CC(C)C2)c(OC)c1 (configuration not stated)	D2 antagonist 38
Cc1ccc(C(=O)NCC(C)(C)O)cc1	D2 antagonist 38
Nc1nnc(SCC(=O)Nc2cc(C(F)(F)F)ccc2N2CCOCC2)s1	D2 antagonist 87
CC(OC(=O)CC1CCCCC1)C(=O)Nc1cccc(C#N)c1 (configuration not stated)	none
Cn1nccc1C(=O)NC1CCN(Cc2ccccc2)CC1	D2 antagonist 54.8
CC(C)Sc1nnc(-c2ccc(S(=O)(=O)N3CCOCC3)cc2)n1C	D2 antagonist 35
Cc1ccccc1-c1cccc([C@@H]2C[C@H]3[C@H](CON3C)CN2Cc2cc(Cl)cc(Cl)c2)c1	none (no result: D2 antagonist, D2 PAM-2, D2 ag-1)
